# The campaign covered roughly 310,000 compounds. About 14,000 (4.5%) showed an effect of 50% or more. Effects have a minus sign here. Many of the other results were omitted from the sample, so strong results are more common in it than they were.
# Target: human ether-à-go-go-related gene (hERG) potassium channel (human, UniProt Q12809)
# Assay: primary screen, population patch clamp on CHO cells stably expressing hERG; higher = less effect of the substance
# 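Also: peak tail current of the secondary pulse compared with the same well before compound.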
# Chain of human ether-à-go-go-related gene (hERG) potassium channel (Q12809 whole entry, looked up): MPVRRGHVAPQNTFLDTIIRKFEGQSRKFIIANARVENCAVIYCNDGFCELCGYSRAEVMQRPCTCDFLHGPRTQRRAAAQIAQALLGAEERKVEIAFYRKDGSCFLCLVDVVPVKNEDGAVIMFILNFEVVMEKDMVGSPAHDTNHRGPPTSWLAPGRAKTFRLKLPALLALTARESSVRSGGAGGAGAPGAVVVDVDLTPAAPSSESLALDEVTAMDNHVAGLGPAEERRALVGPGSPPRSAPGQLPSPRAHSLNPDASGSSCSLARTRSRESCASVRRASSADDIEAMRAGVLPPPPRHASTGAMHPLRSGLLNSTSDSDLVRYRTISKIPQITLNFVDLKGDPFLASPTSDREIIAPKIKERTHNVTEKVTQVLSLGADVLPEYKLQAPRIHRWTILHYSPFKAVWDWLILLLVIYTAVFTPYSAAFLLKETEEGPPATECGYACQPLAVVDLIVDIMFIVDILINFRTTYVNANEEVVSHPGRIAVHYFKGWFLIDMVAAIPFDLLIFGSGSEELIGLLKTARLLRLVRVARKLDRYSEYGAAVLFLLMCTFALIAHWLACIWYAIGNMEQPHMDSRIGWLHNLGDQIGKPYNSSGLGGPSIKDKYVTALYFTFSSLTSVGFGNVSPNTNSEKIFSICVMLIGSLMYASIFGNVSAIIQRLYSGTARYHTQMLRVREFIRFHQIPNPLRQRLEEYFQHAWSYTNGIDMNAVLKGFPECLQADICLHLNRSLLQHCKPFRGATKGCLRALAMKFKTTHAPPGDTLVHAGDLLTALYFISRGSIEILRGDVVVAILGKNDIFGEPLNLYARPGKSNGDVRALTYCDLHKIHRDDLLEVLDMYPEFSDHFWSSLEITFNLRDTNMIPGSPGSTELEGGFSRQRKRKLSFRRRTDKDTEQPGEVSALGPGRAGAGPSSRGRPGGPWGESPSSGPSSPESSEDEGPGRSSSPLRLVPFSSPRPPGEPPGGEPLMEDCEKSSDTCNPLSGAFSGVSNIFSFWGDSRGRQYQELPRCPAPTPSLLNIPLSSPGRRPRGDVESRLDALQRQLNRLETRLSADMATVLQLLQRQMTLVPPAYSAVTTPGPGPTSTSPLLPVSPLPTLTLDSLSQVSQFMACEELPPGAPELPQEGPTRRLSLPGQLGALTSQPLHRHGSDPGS
row,SMILES,"hERG current change (%, negative = inhibition) at 10uM [%]"
1,CCN(CC)c1ncnc2scc(C3COc4ccccc4O3)c12 (centres unmarked),-8.77
2,Cn1c(N)c(C(=O)COC(=O)COc2ccc(C#N)cc2)c(=O)n(C)c1=O,-24
3,O=S(=O)(c1ccc(OCC(O)CN2CCN(c3ccc(F)cc3)CC2)cc1)N1CCOCC1 (centres unmarked),-18.2
4,CCN(CC)CCn1c2c(c(SCC(=O)Nc3ccc4c(c3)OCCO4)nc1=O)CCCC2,-20.4
5,COc1ccc(OC)c(N=c2oc3cc(O)ccc3cc2C(N)=O)c1,3.97
6,CCN(CC)CCCN1C(=O)CSC1c1ccc2c(c1)OCO2.Cl (centres unmarked),-39.2
7,O=C(NC1CCCc2ccccc21)C1CCN(S(=O)(=O)N2CCCCCC2)CC1 (centres unmarked),-12.8
8,O=c1[nH][nH]c(-c2ccccc2)c1C=Nc1cccc(Cl)c1,5.35
9,CCN(CC)CCn1c2c(c(SCC(=O)Nc3ccc(C)c(F)c3)nc1=O)CCC2,-63.8
10,CCOC(=O)C1CCN(C(=O)COC(=O)c2oc3ccc(OC)cc3c2C)CC1,-55.6
11,Cn1c(-c2ccccc2)cnc1NCc1cccc([N+](=O)[O-])c1,-72
12,CCOc1ccc(CC(=O)OCn2nnc3ccccc3c2=O)cc1,11.4
13,COC(=O)COc1ccc(C(c2c(C)[nH][nH]c2=O)c2c(C)[nH][nH]c2=O)cc1,15.1
14,COc1ccccc1CNC(=O)c1cc(-c2ccccc2C)nn1CC1CC(c2cccnc2)=NO1 (centres unmarked),-2.89
15,O=C(c1cc2sccc2n1Cc1ccccc1)N1CCN(c2nc3ccccc3s2)CC1,-17
16,O=C(Nn1c(-c2ccc(Br)cc2)nc2ccccc2c1=O)c1ccc([N+](=O)[O-])cc1,-66.6
17,COc1ccc2c(c1)C=C(CN1CCN(C3CCCC3)C(CCO)C1)CO2 (centres unmarked),-68.2
18,Cc1ccc2c(c1)NC(=O)C(CC(=O)NCCCN1CCCCC1C)O2 (centres unmarked),-4.68
19,O=C(O)c1cccc(CSc2nnc(Cc3ccccc3)o2)c1,-5.18
20,CCCCCC#CCN1CCN(C23CC4CC(CC(C4)C2)C3)CC1,-58.6
21,CCOC(=O)N1CCN(C(=O)C2CCCN(S(=O)(=O)c3ccc(OCC)cc3)C2)CC1 (centres unmarked),-46.2
22,CCC(C)Sc1nc2c(c(=O)[nH]c(=O)n2C)n1Cc1ccc(Cl)cc1 (centres unmarked),1.92
23,Cc1c(N2C(=O)/C(=C\c3ccccc3O)SC2=S)c(=O)n(-c2ccccc2)n1C,30.5

row,SMILES,"hERG current change (%, negative = inhibition) at 10uM [%]"
1,CCCn1nc2cc(C(=O)NC3CCCc4ccccc43)ccc2c1OCC (centres unmarked),-8.93
2,Cc1ccc(Sc2ncccc2COC(=O)NC(C)C)cc1,4.99
3,CCN(Cc1ccccc1)C(=O)C1CCN(Cc2ccc(OC)c(OC)c2OC)CC1.O=C(O)C(=O)O,-43.4
4,CCCC1Cc2c(sc(N)c2C#N)CO1 (centres unmarked),2.5
5,COC(=O)c1ccc(/C=N\N2CCN(Cc3ccc(C)cc3)CC2)cc1,9.51
6,O=C(Cc1ccc(F)cc1)Nc1nnc(SCC(=O)NC2CCCC2)s1,1.56
7,O=C(c1cc2cc([N+](=O)[O-])ccc2oc1=O)N1CCN(c2ncccn2)CC1,-0.285
8,Cc1c(C(=O)N2CCN(C(=O)c3ccco3)CC2)oc2c(Cl)cccc12,-34.3
9,Cc1cc2c(ncn2C(C)C)c(N)c1C,-9.87
10,CS(=O)(=O)N(CCc1ccccc1)CC(=O)NCc1ccco1,-3.21
11,CCC1(C)Cc2nc3[nH]c(=S)n(-c4ccccc4)c(=O)c3cc2CO1 (centres unmarked),17.6
12,CCCC(=O)N1CCN(c2ccc(NC(=O)c3cc4ccccc4o3)cc2)CC1,-13.4
13,COCC1CCN(Cc2nc(-c3ccc4c(c3)OCO4)no2)C1 (centres unmarked),-17.1
14,COc1ccc(NC(=O)Nc2nnc(C(C)(C)C)s2)cc1,-18.8
15,COc1ccc2nc(NC(=O)C(NS(=O)(=O)c3cccs3)C(C)C)sc2c1 (centres unmarked),8.73
16,CC1C/C(=C\c2cccnc2)C(=O)/C(=C/c2cccnc2)C1 (centres unmarked),-63.1
17,COc1ccc(CNc2nc3ccccc3n2CCN2CCCCC2)cc1,-59.7
18,CCOC(=O)N1CCC(NC(=O)C2CCCN(Cc3nc(-c4ccc(CC)cc4)oc3C)C2)CC1 (centres unmarked),-71.5
19,O=C(CSc1nnc2scc(-c3ccccc3)n12)NCc1ccc2c(c1)OCO2,-21.1
20,Cc1ccc(C(c2sc3nc(C)nn3c2O)N2CCN(c3ccccc3)CC2)cc1 (centres unmarked),-5.32
21,Cn1c(CN2CCCCC2)nc2cc(NC(=O)c3ccc(F)cc3)ccc21,-54.2
22,O=C(NCCC(=O)N(Cc1ccco1)Cc1cccs1)c1ccccc1Cl,-16.5
23,CC(Sc1nnc(CN2CCCC2)n1Cc1ccccc1)C(=O)Nc1ccccc1 (centres unmarked),-43.1

row,SMILES,"hERG current change (%, negative = inhibition) at 10uM [%]"
1,CC(NC(=O)c1cc2cc(Cl)ccc2oc1=N)c1ccccc1 (centres unmarked),7.55
2,CCOC(=O)N1CCN(C(=O)C2CCN(S(=O)(=O)c3c(C)cc(C)cc3C)CC2)CC1,-22.9
3,Cc1ccc(OC(=S)Nc2ccc(F)cc2)cc1,7.01
4,CN1CCN(C(=O)CSc2ccc(C(F)(F)F)cc2[N+](=O)[O-])CC1,-10.2
5,CC1(C)CC(=O)C2=C(C1)N(c1ccccc1)C(=O)CC2c1ccsc1 (centres unmarked),-14.4
6,CC1CCN(S(=O)(=O)c2cccc(C(=O)N3CCN(c4ccc(F)cc4)CC3)c2)CC1,-65.4
7,O=C(N/N=C/c1ccc2c(c1)OCO2)/C(=C/c1ccc2c(c1)OCO2)NC(=O)c1ccccc1,-20.7
8,CC(C)c1ccc(N2C=Nc3ccc(C(C)C)cc3C2)cc1,-9.45
9,O=C(CN1CCCCC1)N/N=C/c1cccc(Cl)c1,-35.6
10,N#Cc1nc(-c2ccc(F)cc2)oc1NCCN1CCOCC1,-0.823
11,O=[N+]([O-])c1cccc(-n2nncc2-c2ccccc2)c1,-1.23
12,COc1ccc(Cl)cc1S(=O)(=O)N1CCC(C(=O)NC2CCCC2)CC1,-21.2
13,CCN=C1S/C(=C\c2cn(C(C)=O)nc2-c2ccccc2)C(=O)N1CC,8.23
14,Cc1ccc2c(=O)cc(C(=O)NCCc3ccc(S(N)(=O)=O)cc3)oc2c1,9.13
15,O=C(Cn1cnc(S(=O)(=O)N2CCCCC2)c1)NCc1ccco1,8.34
16,CC1CCN(S(=O)(=O)c2ccc3[nH]c(=O)ccc3c2)CC1,-5.5
17,CCN1C(=O)C(=Cc2ccc(C)s2)C(=O)N(CC)C1=S,5.09
18,CC(=O)Oc1ccc(/C=N/NC(=O)CCSc2ccccc2)cc1,-8.83
19,CCCCNC(=S)Nc1ccc2nc(N3CCN(CC)CC3)cc(C)c2c1,-44.6
20,N#Cc1c(N)n(CCNC(=O)c2cccs2)c2nc3ccccc3nc12,10.4
21,COc1cc(C#N)ccc1OCC(=O)Nc1cccc(S(=O)(=O)N2CCCC2)c1,-44.4
22,CCCCc1nc(S(=O)(=O)c2ccc(Cl)cc2)c(N2CCOCC2)o1,-69.6
23,COc1cccc(/C=C/C(=O)OCC(=O)c2c[nH]c3ccccc23)c1OC,9.29

row,SMILES,"hERG current change (%, negative = inhibition) at 10uM [%]"
1,CC(Oc1ccccc1)C(=O)Nc1c2c(nn1-c1ccccc1)CS(=O)(=O)C2 (centres unmarked),18.2
2,CCCCn1c(SCC(=O)N(CC)C2CCS(=O)(=O)C2)nc2cc(S(N)(=O)=O)ccc21 (centres unmarked),-5.49
3,O=C(Nc1ccc(NC(=O)C2CCCCC2)cn1)c1ccco1,4.68
4,COc1cc(O)c(C(CCN2CCOCC2)c2cc(OC)c(OC)c(OC)c2)c(OC)c1 (centres unmarked),8.02
5,O=C(CSc1ccc(-c2ccco2)nn1)Nc1ccccc1,-47.6
6,CCOC(=O)c1ccc(NC(=O)CC2C(=O)N(c3ccc(F)cc3)C(=O)N2CCC(C)C)cc1 (centres unmarked),-8.43
7,CCCc1c(O)nc(SCC(=O)O)[nH]c1=O,67.7
8,CN(C)CCCn1c(=O)n(Cc2ccco2)c(=O)c2c3c(sc21)CCCCC3,-71.1
9,Cc1c(C)n2c(SCC(=O)NCc3ccc4c(c3)OCO4)nnc2[nH]c1=O,7.88
10,Cc1ncc([N+](=O)[O-])n1CCOC(=O)Nc1ccc(Cl)c(Cl)c1,1.07
11,CCN(CC)CCCOc1ccc(C)cc1Br,-69
12,COc1cccc(NC(=O)CN2CCc3ccccc3C2)c1,10.3
13,O=C(c1ccco1)N1CCN(c2ccc([N+](=O)[O-])cn2)CC1,-57.7
14,COc1cc(/C=N/O)ccc1OCc1ccc(Cl)cc1,19.6
15,C=CCc1ccc(OCCOc2cccc3ccc(C)nc23)c(OC)c1.O=C(O)C(=O)O,-6.6
16,CCc1nc(SCC(=O)O)c2c3c(sc2n1)COC(C)(C)C3,23.2
17,O=C(NCc1ccco1)/C(=C/c1ccc(Cl)cc1)NC(=O)c1ccco1,-14
18,CN(C(=O)CSc1nc2ccc(Br)cc2c(=O)n1Cc1ccco1)C1CCS(=O)(=O)C1 (centres unmarked),-79.6
19,Cc1ccc(-n2ncc3c(NCCCN4CCOCC4)ncnc32)c(C)c1,-10.3
20,CN1CCN(CC(=O)NN(Cc2ccccc2)c2ccccc2)CC1.O=C(O)C(=O)O,-14.2

# — PMC4336329 (PLoS ONE, 2015)
